Screens: PubChem BioAssay, several laboratories
CRFR2-BP antag – CRF-BP/CRF-R2 complex antagonism; 350,000 compounds, 0.59% hits; inhibition, % at 11.8 µM; HEK293 CRF-R2/CRF-BP, CRF-induced calcium fluorescence;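 active means inhibition of the ligand-induced calcium signal above about 50% at the single tested concentration, limit read from the data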
FAS TE block – FAS thioesterase (human) inhibition. P49327. recombinant FAS-TE, OMFH fluorogenic substrate, fluorescence endpoint. inhibition, % at 15 µM. 360,000 compounds, 0.67% hits. AID 602261;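 active means compounds whose normalised, plate-corrected inhibition of enzyme fluorescence in the single-dose primary screen is 50% or more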;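 further: 0% = DMSO with enzyme and 100% = substrate without enzyme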
NadD inh – blocks S. aureus nicotinate mononucleotide adenylyltransferase; inhibition, % at 20 µM; 360,000 compounds, 0.78% hits; AID 602399; purified NadD enzyme, colorimetric absorbance read-out; in the data active means inhibition above about 26%
NRP1-CendR mod – modulators of CendR peptide binding to human neuropilin-1; O14786; inhibition, % at 25 µM; 360,000 compounds, 0.85% hits; FAM-RPARPAR peptide binding to NRP-1, fluorescence polarization;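 active means inhibition or corrected inhibition above about 18%, plus a signal ratio from 0.5 to 1.5, limit read from the data, passing the limit was not always enough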
Target sequence (O14786 whole entry, looked up): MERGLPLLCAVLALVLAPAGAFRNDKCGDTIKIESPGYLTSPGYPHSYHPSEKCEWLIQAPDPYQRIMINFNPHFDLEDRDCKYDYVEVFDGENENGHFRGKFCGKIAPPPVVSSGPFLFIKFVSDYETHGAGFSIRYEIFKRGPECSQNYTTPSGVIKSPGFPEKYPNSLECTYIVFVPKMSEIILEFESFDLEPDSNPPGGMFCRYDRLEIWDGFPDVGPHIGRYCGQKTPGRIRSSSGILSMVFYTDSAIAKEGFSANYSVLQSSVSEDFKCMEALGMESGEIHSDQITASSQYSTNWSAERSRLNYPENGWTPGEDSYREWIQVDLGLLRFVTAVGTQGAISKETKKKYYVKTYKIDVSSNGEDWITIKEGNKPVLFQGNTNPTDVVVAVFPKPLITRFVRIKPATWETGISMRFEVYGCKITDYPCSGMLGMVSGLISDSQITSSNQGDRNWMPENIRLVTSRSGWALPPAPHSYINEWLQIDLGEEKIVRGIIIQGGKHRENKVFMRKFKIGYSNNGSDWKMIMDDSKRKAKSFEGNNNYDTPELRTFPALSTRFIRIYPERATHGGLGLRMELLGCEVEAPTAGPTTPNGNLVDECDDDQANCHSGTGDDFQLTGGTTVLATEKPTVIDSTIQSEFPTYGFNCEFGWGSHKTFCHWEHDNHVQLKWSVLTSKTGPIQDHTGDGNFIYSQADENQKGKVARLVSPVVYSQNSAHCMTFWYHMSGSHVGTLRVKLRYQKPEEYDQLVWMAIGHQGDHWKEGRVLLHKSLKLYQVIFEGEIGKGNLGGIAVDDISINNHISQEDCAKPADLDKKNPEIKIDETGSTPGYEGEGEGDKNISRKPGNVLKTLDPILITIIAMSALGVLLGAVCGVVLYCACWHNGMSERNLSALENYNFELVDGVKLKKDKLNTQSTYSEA
Myeloid diff MLP – compounds promoting myeloid differentiation. ER-HoxA9 myeloid progenitors, lysozyme-GFP differentiation, flow cytometry. calls only at 10 µM. 360,000 compounds, 1% hits;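 active means normalized GFP-positive differentiation at or above the plate's own cutoff, the solvent-only control mean plus 3 SD; inconclusive means no clear call, values can overlap the other calls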;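 further: cells exposed to compound for four days before flow analysis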
* hit, by the source's call; i = inactive; ? = inconclusive; / = no result shown; + = active, no number. Only some compounds are listed: those with a hit (about 3.6% of all), similar ones and a draw of the others.

SMILES | CRFR2-BP antag | FAS TE block | NadD inh | NRP1-CendR mod | Myeloid diff MLP
Cc1cc(C)cc(N(C(C)C(=O)NCc2ccc3c(c2)OCO3)S(C)(=O)=O)c1 (stereo not drawn) | 16 | -2 | -2 | 0 | i
COc1ccc(C2Nc3cccc4cccc(c34)N2)cc1Br | 9 | 20 | 49* | 11 | i
Cc1ccc(N(C(=O)c2csnn2)C(C(=O)NC2CCCC2)c2ccccn2)cc1 (stereo not drawn) | -11 | -2 | 3 | 4 | i
O=C1C(=O)c2cccnc2-c2ncccc21 | / | 1 | 40* | 27* | ?
COc1ccc(C2=NN(C(=O)c3ccco3)C(c3cc4ccccc4nc3Cl)C2)cc1 (stereo not drawn) | 18 | / | / | / | /
C=CCn1c(O)c(N=Nc2ccccc2[N+](=O)[O-])c2ccccc21 | -5 | 6 | -7 | 11 | i
COc1ccc(CN2C(=O)C(CC(=O)NCc3ccco3)CC(C(=O)N(C(C)C)C(C)C)=C2C)cc1 (stereo not drawn) | 11 | -5 | -2 | 0 | i
O=C1CCCc2c1cc(C(=O)NC1CCSC1=O)c(=O)n2-c1ccccc1 (stereo not drawn) | 38 | -5 | -5 | 30* | i
COc1ccc(Cc2c(-c3ccc(F)cc3)nc3c(C)cc(Br)cn23)c(C)c1 | / | 11 | 14 | -38 | i
Cc1n[nH]c(=O)nc1NCc1ccco1 | 8 | -7 | -9 | 25* | i
CC(=O)c1ccc(NC(=O)CCCN2C(=O)COc3ccc(C)cc32)cc1 | -30 | 0 | 0 | -10 | i
COc1cc(C)cc(C(=O)O)c1C1=C(O)c2cccc(O)c2C(=O)C1=O | 7 | -4 | 8 | 28* | i
C/C(=N\NC(=O)C1CC1)c1cccs1 | -16 | -12 | 5 | 5 | i
Cc1ccc(NC(=O)CSc2nc(NS(=O)(=O)c3ccc(C)cc3)cc(=O)[nH]2)cc1 | 11 | 39 | 1 | -7 | i
CC(C)S(=O)(=O)c1csc(NC(=O)Nc2cc(Cl)ccc2Cl)c1Cl | 11 | 31 | -2 | -5 | i
C/C(=N\NC(=O)c1nnn(-c2nonc2N)c1CN(C)c1ccccc1)c1ccccc1O | 8 | 31 | 36* | 11 | ?
NNC(=O)CNC(=O)c1cccc(Br)c1 | -18 | -6 | 5 | 1 | i
O=C(CSc1ncn[nH]1)Nc1cc(S(=O)(=O)N2CCCC2)ccc1Cl | 50* | -22 | -5 | 2 | i
Cc1ccc(S(=O)(=O)/C(C#N)=C/c2c(N3CC(C)OC(C)C3)nc3c(C)cccn3c2=O)cc1 (stereo not drawn) | -7 | 56* | 12 | -15 | i
CN(C(=O)c1ccoc1)c1ccc2ccccc2c1 | 13 | -2 | -3 | 2 | i
COc1cccc(OCC(=O)NNC(=S)Nc2ccc(Cl)cc2Cl)c1 | -6 | 4 | -3 | 24* | i
Cc1c(CC(=O)O)c(=O)oc2cc3occ(-c4ccccc4)c3cc12 | -4 | -1 | 2 | 44* | i
O=C(NCc1ccccc1)c1nc(-c2c(F)cccc2F)oc1-c1ccccc1 | / | / | / | 8 | i
COC(=O)c1c(NC(=O)CN(c2ccccc2)S(C)(=O)=O)sc2c1CCCC2 | -4 | 23 | -6 | 27* | i
CCCCc1ccc(-c2nn[nH]n2)nc1 | 8 | -8 | -3 | -6 | i
SMILES | CRFR2-BP antag | FAS TE block | NadD inh | NRP1-CendR mod | Myeloid diff MLP
CCOc1ccc(N2CC(C(=O)NCC(=O)Nc3ccc(F)c(F)c3F)CC2=O)cc1 (stereo not drawn) | -3 | -2 | 0 | -4 | i
COc1ccc(OC)c(N(C(=O)c2ccco2)C(C(=O)NC2CCCC2)c2ccc(N3CCOCC3)cc2)c1 (stereo not drawn) | -1 | 10 | 2 | 4 | i
COc1cccc(C(C(=O)NCc2ccccc2)N2CCN(c3cccc(C)c3C)CC2)c1OC (stereo not drawn) | / | / | / | -20 | i
COc1ccc2c(c1)-c1nc(/N=C/c3ccc(O)cc3)sc1CC2 | 91* | -15 | -2 | -6 | i
CC(=O)c1ccc2c(c1)C1C=CCC1C(c1ccc(S(=O)(=O)N3CCOCC3)cc1)N2 (stereo not drawn) | 19 | 6 | 29 | 12 | i
CCCCCCN1C=C/C(=C\C=C(C#N)C#N)c2ccccc21 | 8 | 41 | -7 | -34 | +
Cc1ccc([N+](=O)[O-])cc1NC(=O)Cc1ccc(F)cc1 | 0 | 44 | -8 | 0 | i
O=C(NC1CC2CCCC(C1)N2C(=O)Nc1ccccc1Cl)C1CC1 (stereo not drawn) | -1 | -3 | 3 | 2 | i
CCN1CCCc2cc(CN(CCN3CCOCC3)C(=S)Nc3ccc(OC)c(Cl)c3)ccc21 | 7 | 0 | -2 | 3 | i
CNc1ccc(Br)cc(C(=O)/C=C/c2cc(OC)ccc2OC)c1=O | -9 | -6 | 23 | -93 | i
O=c1c2ccccc2nc2n1C(CBr)CN2 (stereo not drawn) | 65* | -4 | 2 | 2 | i
CCOC(=O)C(=CNc1ccc(O)c(C(=O)OC)c1)C(=O)OCC | 14 | 3 | -3 | 25* | i
COCOCCn1cc(CN2CCS(=O)(=O)N(Cc3ccc(-c4ccc(Cl)nc4)cc3)C(CC(C)C)C2=O)nn1 (stereo not drawn) | -2 | 6 | -5 | -2 | i
Cc1ccc2c3c(c(SCC(=O)Nc4nonc4C)nc2c1)CCCC3 | -30 | 4 | -3 | -1 | i
c1ccc(Cn2c(CNc3nc4ccccc4n3CCN3CCCCC3)nc3ccccc32)cc1 | -15 | 9 | 4 | 30* | i
COC(=O)CC1C(=O)NCCN1C(=S)Nc1ccc(F)cc1 (stereo not drawn) | -6 | 7 | -9 | 36* | i
COc1cc(/C=C2\C(=N)N3N=C(S(C)(=O)=O)SC3=NC2=O)cc(OC)c1OCCOc1cccc(C)c1 | 44 | 4 | 32* | -16 | i
COc1cccc(CNc2nc3cc(C(C)=C(C)C)sc3c(=O)n2C)c1 | / | 15 | -3 | -3 | i
CN(C)CCN1CCN(C2CN(Cc3ccc([N+](=O)[O-])cc3)S(=O)(=O)C2)CC1 (stereo not drawn) | / | -11 | -3 | 22* | i
CCN(CC)S(=O)(=O)N1CCC(C(=O)NCCC2=CCCCC2)CC1 | -9 | -6 | 0 | 27* | i
COc1ccc([C@H]2CN(c3ccc(OC)cc3)C(=O)[C@@H]2CC(=O)Nc2ccc(Br)cc2)cc1 | -2 | 22 | 3 | -4 | +
O=C1N(Cc2cccc(Cl)c2)C[C@@H]2C[C@@H](c3c[nH]c4ccccc34)N3CCC[C@@]123 | -13 | -23 | 13 | -183 | +
